The list is not random: actives were taken first. Their share in the collection is about 19%.
IL-1B inflam inh = inflammasome signaling inhibition, IL-1 beta readout; THP-1 LPS/ATP IL-1B secretion, AlphaLISA, 16 h; active compounds read low; activity change, % at 57.5 µM; actives 4.7% (n = 360,000); AID 743279; in the data active = activity change below about -50%; inconclusive = mostly about -30% to -49%
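Secreted IL-1B measured by AlphaLISA bead assay after 16 h compound exposure of THP-1 cells; compounds (final up to 57.5 uM) added 1 h before LPS (250 ng/mL) and ATP (1.25 mM) stimulation; lower signal means less secretion.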
ELG1 DNA repair = inhibitors of ELG1-dependent DNA repair in HEK293T cells | HEK293T ELG1-luciferase reporter, luminescence, 16 h; DNA damage induced by 5-fluorouridine | AID 504467 | actives 2.3% (n = 330,000) | Potency, µM (highest dose often 46.1 µM), for the others: top-dose activity change, negative = inhibition, usual class: inhibitors; also: potency is read from the fitted curve at half-maximal effect; nearly all actives have a fitted effect of over 55% in size
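Overnight (16 hr) co-exposure of 2,000 cells/well to 5-fluorouridine and compound at 37 °C preceded detection. Luciferase was quantified via ONE-Glo luminescence; loss of signal denotes inhibition.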
TDP1 cell CPT = growth inhibition of DT40 Tdp1-/-;hTDP1 cells with camptothecin (screen for TDP1 inhibitors). chicken DT40 Tdp1-/-;hTDP1 cells + 20 nM CPT, ATP luminescence, 48 h. Potency, µM (titrated, usually from 46.2 µM), inactives show at the top dose activity change, negative = growth inhibition, usual class: inhibitors. actives 12% (n = 420,000). AID 686979; also: potency is read from the fitted curve at half-maximal effect; nearly all actives have a fitted effect of over 55% in size
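Chicken DT40 Tdp1-/- cells stably complemented with human TDP1 were seeded at 400 cells/well in medium containing 20 nM camptothecin, exposed to pin-transferred compounds, and grown at 37 °C for at least 48 hr. Viability was read as ATP luminescence.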
TDP1 block = TDP1 (human) enzyme inhibition | actives 0.28% (n = 350,000) | Potency, µM (series often up to 130 µM), for inactives: at the top dose activity change, negative = inhibition, actives largely listed as inhibitors | recombinant TDP1, AlphaScreen DNA substrate cleavage | Q9NUW8; also: potency is read from the fitted curve at half-maximal effect; nearly all actives have a fitted effect of over 40% in size
Target sequence (Q9NUW8 whole entry, looked up): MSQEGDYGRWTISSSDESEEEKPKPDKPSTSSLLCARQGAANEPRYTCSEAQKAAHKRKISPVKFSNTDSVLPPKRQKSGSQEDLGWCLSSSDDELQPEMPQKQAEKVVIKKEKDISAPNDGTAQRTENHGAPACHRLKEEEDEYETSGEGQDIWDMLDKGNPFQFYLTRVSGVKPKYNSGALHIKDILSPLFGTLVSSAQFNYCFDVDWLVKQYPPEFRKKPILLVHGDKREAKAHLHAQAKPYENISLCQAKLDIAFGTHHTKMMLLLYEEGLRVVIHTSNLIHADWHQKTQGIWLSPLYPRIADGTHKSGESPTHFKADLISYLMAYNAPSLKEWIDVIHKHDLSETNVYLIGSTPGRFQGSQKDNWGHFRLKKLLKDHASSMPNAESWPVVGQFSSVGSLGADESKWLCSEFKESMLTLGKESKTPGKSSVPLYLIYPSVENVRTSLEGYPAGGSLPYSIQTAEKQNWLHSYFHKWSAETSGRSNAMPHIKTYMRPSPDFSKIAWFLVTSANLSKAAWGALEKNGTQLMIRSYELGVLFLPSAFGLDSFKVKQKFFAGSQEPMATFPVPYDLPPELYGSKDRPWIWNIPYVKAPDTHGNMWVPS
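Recombinant E. coli-expressed Tdp1 (1 nM) preincubated with compound 15 min at RT, then 5'-biotin/3'-phosphotyrosine-FITC DNA substrate (15 nM) added for 5 min. AlphaScreen beads (10 ug/ml) added, 10 min RT; tyrosine-FITC cleavage read as signal loss.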
Giardia kill = kills Giardia lamblia | actives 0.15% (n = 340,000) | activity change, % at 7.66 µM, hits read low | AID 540267 | Giardia lamblia trophozoite viability; in the data active = activity change below about -80%; inconclusive = between about -30% and that limit;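 also: parasites exposed to compound for two days anaerobically before the ATP read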
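Trophozoites 100 cells/well + cpd; 48 hrs, 37 deg C, anaerobic. ATPLite 1-Step added, 15-30 min RT, luminescence read (ATP-based viability).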
DT40 TDP1 no CPT = qHTS for Inhibitors of human tyrosyl-DNA phosphodiesterase 1 (TDP1): qHTS in cells in absence of CPT | actives 15% (n = 420,000) | AID 686978, 2013 | Potency, µM (top dose mostly 46.2 µM), for the others: at the highest dose activity change, negative = growth inhibition, usual class: inhibitors | DT40 Tdp1-/- hTDP1 cells, no CPT, ATP luminescence, 48 h; also: potency is read from the fitted curve at half-maximal effect; nearly all actives have a fitted effect of over 55% in size
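Chicken DT40 Tdp1-/- cells complemented with human TDP1, screened without camptothecin (DMSO vehicle only), 400 cells/well. Compounds pin-transferred, cells incubated at 37 °C for at least 48 hr. Growth read as ATP-dependent luminescence (CellTiter-Glo, 30 min at RT).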
* hit, by the source's call; i = inactive; ? = inconclusive; . = no result given; [ ] = dose if it differs, or a comment. Unless noted, calls follow the shape of the dose curve; as a rule, active = well fitted curve in the direction sought with a large enough effect; inconclusive = small, poorly fitted or top-dose-only effect, or another doubt; inactive = no such curve, though single readings can be large; an effect the other way counts as inactive or inconclusive. % is scaled to controls: 0 for no effect and ±100 for the full control effect.

SMILES	IL-1B inflam inh	ELG1 DNA repair	TDP1 cell CPT	TDP1 block	Giardia kill	DT40 TDP1 no CPT
COc1ccc(C2CC(c3cccs3)=NN2C(=O)COC(=O)c2cncc(Br)c2)cc1OC (configuration not stated)	11	-23%	6%	5%	-14	?
COc1cc(OC)c(NC(=O)c2cc(C)nc3c2c(C)nn3-c2ccc(C)cc2)cc1Cl	.	.	-26%	0%	.	-29%
CCOc1ccccc1NC(=O)CN1CCC(NC(=O)c2ccccc2)CC1	-4	-25%	?	3%	15	?
CC(C)(C)c1cc(C(=O)Nc2ccc(F)cc2)n(Cc2ccc(F)cc2)n1	?	?	?	1%	-11	21µM*
CCOC(=O)c1c(-c2ccccc2)csc1NC(=O)COc1ccc2c(C)cc(=O)oc2c1	-20	?	?	0%	-2	12µM*
CC(=O)NC(c1cc(Cl)c2cccnc2c1O)C(C)C (configuration not stated)	.	-25%	.	2%	5	.
O=C(NCC(=O)N1CCCCC1)c1sc2ccccc2c1Cl	?	?	-8%	1%	-14	-21%
CC(C)C[C@@H](C(=O)NCc1ccco1)N1C(=O)N2CCc3c([nH]c4ccccc34)[C@@]2(C)C1=O	-1	0%	?	.	-1	5.2µM*
O=C(Nc1ccc(Cl)c(S(=O)(=O)N2CCOCC2)c1)c1cc2ccccc2oc1=O	7	?	?	2%	5	?
C[C@H]1CN([C@@H](C)CO)S(=O)(=O)c2ccc(Br)cc2O[C@H]1CN(C)C(=O)NC1CCCCC1	?	.	?	.	.	-2%
O=c1c2ccccc2nc(/C=C/c2cccnc2)n1CCc1ccccc1	-71*	?	15µM*	.	-2	13µM*
CCOC(=O)N1C(C)CN(/[N+]([O-])=N/Oc2ccc([N+](=O)[O-])cc2[N+](=O)[O-])CC1C (configuration not stated)	.	.	.	1%	?	.
CC(CCN1CCN(c2ccc(F)cc2)CC1)c1ccccc1 (configuration not stated)	-13	0%	-4%	.	0	?
CC(NC(=O)COC(=O)C1CC2CCCC(C1)C2=O)c1ccccc1 (configuration not stated)	13	14%	1%	0%	-18	9%
COc1ccc(OCC(=O)NNc2c3ccccc3nc3ccccc23)cc1	-51*	?	23µM*	.	-3	21µM*
Cc1cccc(Cn2c(=O)n(Cc3ccc4c(c3)OCO4)c(=O)c3oc4ccccc4c32)c1	.	.	-17%	8%	.	-12%
Cc1[nH]c(C(=O)O)c(C#N)c1C(=O)c1ccccc1	11	-12%	-1%	.	-5	6%
COc1ccc(NC(=O)C2CCCN(C(=O)c3cnn(-c4ccccc4)c3-n3cccc3)C2)cc1 (configuration not stated)	.	.	?	0%	.	10µM*
CC(NC(=O)CC(c1ccccc1)c1cc(Cl)ccc1O)c1ccccc1 (configuration not stated)	?	-26%	15µM*	0%	7	21µM*
COc1cc(-c2cc3nc(NCc4cccs4)ccn3n2)cc(OC)c1OC	-7	.	10µM*	.	.	10µM*
O=C(CCN1CCN(c2ccccc2F)CC1)c1ccc(Br)cc1	-2	1%	2.6µM*	3%	15	2.9µM*
O=C1c2cccc3cccc(c23)C(=O)N1CCc1ccccc1	21	?	?	-6%	7	?
COc1ccc(C(C)(O)c2nc(-c3csc4ccccc34)cs2)cc1 (configuration not stated)	54	.	2.9µM*	.	.	4.6µM*
COc1ccc(NC(=O)Nc2cccc(C(F)(F)F)c2)cn1	?	?	?	3%	2	21µM*
O=C(Cn1c(=O)n(Cc2ccccc2)c(=O)c2oc3ccccc3c21)Nc1ccc(Cl)cc1	.	.	?	-3%	.	18µM*
SMILES	IL-1B inflam inh	ELG1 DNA repair	TDP1 cell CPT	TDP1 block	Giardia kill	DT40 TDP1 no CPT
COc1cc2c(cc1OC)C(COc1ccc(C(C)C)cc1)N(C(=O)COc1ccccc1)CC2 (configuration not stated)	.	.	?	13%	.	?
COc1ccc(CN(C)CC(=O)Nc2cc3oc4ccccc4c3cc2OC)c(OC)c1	-11	?	13µM*	2%	-16	10µM*
O=C(N/N=C/c1sc(N2CCOCC2)nc1-c1ccccc1)c1ccc(O)cc1	-20	?	?	1%	3	?
O=C(/C=C/c1cccc(F)c1)OCC(=O)N1CCc2ccccc21	12	25%	13%	-2%	4	11%
CSc1nc(Nc2ccc(C)cc2C)cc(-c2ccccc2)n1	.	.	16µM*	-14%	.	16µM*
Cc1ccc2cc(CCNC(=O)c3cccs3)c(=O)[nH]c2c1C	-20	?	23µM*	4%	?	?
Cc1cc(C(=O)CN2C(=O)c3ccccc3S2(=O)=O)c(C)n1-c1ccccc1	-28	?	21µM*	6%	-30	23µM*
COC(=O)N/N=C/c1sc(N2CCCCC2)nc1-c1cccs1	-13	-21%	1%	5%	-1	6%
CCN(c1ccccc1)S(=O)(=O)c1ccc(Oc2ccc(-n3ccnc3)cc2)nc1	?	13%	5.2µM*	-9%	-6	8.2µM*
CC[C@H](C)[C@H](NC(=O)[C@H](Cc1ccc(O)cc1)NC(=O)[C@@H]1CCCN1C(=O)[C@@H](N)CCCN=C(N)N)C(=O)N[C@@H](CC(C)C)C(=O)O	.	.	.	9%	.	.
CC(C)NC(=O)c1ccc(-n2c(=S)[nH]c3ccccc3c2=O)cc1	.	-2%	.	-2%	.	.
Cc1ccc(NC(=O)CN2CCCN(S(=O)(=O)c3ccc(Br)s3)CC2)cc1	-28	?	18µM*	2%	4	18µM*
Cn1nc(C2CC2)cc1NC(=O)C1(C)CCN1C(=O)CC(c1ccccc1)c1ccccc1 (configuration not stated)	-14	.	23µM*	.	.	13µM*
CC(C)(C)OC(=O)N1CCC(c2c(C(=O)NCCc3ccccc3)cnn2-c2ccc(F)cc2F)CC1	.	.	21µM*	1%	.	18µM*
Cc1ccc2oc(=O)c3cnn(CC(=O)NC4CCN(Cc5ccccc5)CC4)c3c2c1	-10	?	16µM*	-1%	-12	21µM*
COc1ccccc1NC(=O)CC(c1cc(OC)c(OC)c(OC)c1)N1Cc2ccccc2C1=O (configuration not stated)	.	.	-2%	0%	.	-20%
O=C(Nc1ccccc1N1CCCC1)C1=COCCO1	8	8%	-11%	4%	15	5%
CCCCNC(=O)COC(=O)c1c2c(nc3ccccc13)/C(=C/c1cccs1)CC2	-27	?	23µM*	2%	5	?

From PubChem BioAssay
